PubChem BioAssay (NCATS)
Records with an inconclusive call do not appear. Calls of active or inactive are those of the source. Calls follow the shape of the dose curve; as a rule, active = well fitted curve in the direction sought with a large enough effect; inconclusive = small, poorly fitted or top-dose-only effect, or another doubt; inactive = no such curve, though single readings can be large; an effect the other way counts as inactive or inconclusive.

What was measured:
[1] = qHTS for Inhibitors of Plasmodium falciparum (DD2) proliferation (AID 504314);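 also: parasite DNA measured by SYBR Green fluorescence after red cell lysis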
In short: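 Parasite proliferation measured as SYBR Green signal from Plasmodium DNA, mature erythrocytes lacking DNA. 72 h incubation, 37C; activity scaled between vehicle and 0.29 uM artemisinin, with correction from vehicle-only plates.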

[2] = qHTS for Inhibitors of Plasmodium falciparum (GB4) proliferation (AID 504315); also: nearly all actives have a fitted effect of over 50% in size
In short: (§1)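 Parasite growth measured as SYBR Green DNA fluorescence (ex 485, em 535 nm) after overnight lysis following 72 h culture at 37 °C, 0.3% parasitemia, 2.5% hematocrit. Values normalized against DMSO and 0.29 uM artemisinin controls, with plate-stack correction.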

[3] = qHTS for Inhibitors of Plasmodium falciparum (7G8) proliferation (AID 504316); also: series mostly up to about 6.7 µM; nearly all actives have a fitted effect of over 65% in size
In short: as §1

[4] = qHTS for Inhibitors of Plasmodium falciparum (HB3) proliferation (AID 504318); also: nearly all actives have a fitted effect of over 60% in size
In short: as §1

[5] = qHTS for Inhibitors of Plasmodium falciparum (CP250) proliferation (AID 504320)
In short: as §1

Measured: Potency

COC(=O)[C@@H]1[C@@H](C)N(Cc2ccccc2)C(=O)N[C@H]1c1ccccc1
inactive: all assays above

CC1(OC(=O)CCc2ccccc2)C(=O)C=C2C=C(c3ccc(C#N)cc3)N(C3CC3)C=C2C1=O (stereo not given)
inactive: all assays above

COC(=O)C1=C(C(=O)OC)[C@@H]2N(C)c3ccccc3[C@@]23C[C@@H](CO)N(C(=O)C2CCC2)C3=N1
inactive: all assays above

CC[C@H](C)[C@@H](NC(=O)O[C@@H]1C(=O)c2cc(Br)ccc2O[C@H]1c1cccc(OC)c1)C(=O)OC
inactive: all assays above

CC[C@@H](C)CN1C(=O)N[C@@H](CCc2ccccc2)C(C(C)=O)=C1C
inactive: all assays above

COC/C=C/C1=CC2=CC(=O)C(C)(OC(=O)c3cnc4ccccc4n3)C(=O)C2=CN1Cc1ccc(OC)cc1 (stereo not given)
inactive: all assays above

CCOC(=O)CCCNC(=O)N1CCc2nc(-c3ccccc3)c3c(c2C1)CO[C@@H](C)C3
inactive: all assays above

CCOC(=O)CN1C(=O)N[C@@H](c2ccco2)C(C(=O)OC)=C1C
inactive: all assays above

COC/C=C/C1=CC2=CC(=O)C(C)(OC(=O)c3cnc4ccccc4n3)C(=O)C2=CN1CCc1ccccn1 (stereo not given)
inactive: all assays above

CCOC(=O)CN1C(=O)N[C@@H](c2ccc(Br)cc2)C(C(=O)OC)=C1C
inactive: all assays above

CCOC(=O)NN=C1C[C@@H](O)[C@@H](O)[C@@H]2[C@H]3C(=O)N(C4CCCCC4)C(=O)[C@@H]3CC[C@@H]12
inactive: all assays above

CCCCC1=CC2=C(c3ccco3)C(=O)C(C)(OC(=O)c3ccc(OC)cc3)C(=O)C2=CN1CCCCO (stereo not given)
inactive: all assays above

CCCCC1=CC2=CC(=O)C(C)(OC(=O)CC)C(=O)C2=CN1C(CO)CO (stereo not given)
inactive: all assays above

CC1(OC(=O)c2cnc3ccccc3n2)C(=O)C=C2C=C3CCCN3C=C2C1=O (stereo not given)
inactive: all assays above

COC(=O)C1=C(C(=O)OC)[C@@H]2N(Cc3ccccc3)c3ccccc3[C@@]23C[C@@H](C(=O)OC)N(C(C)=O)C3=N1
inactive: all assays above

COC(=O)C1=C(C)N(Cc2ccccc2)C(=O)N[C@H]1c1cccc(F)c1
inactive: all assays above

COC(=O)CCCC1=CC2=CC(=O)C(C)(OC(=O)c3cccs3)C(=O)C2=CN1c1cccc(C#N)c1 (stereo not given)
inactive: all assays above

CCCCc1nc2c(c3c1C[C@H](C)OC3)CN(C(=O)C1CC1)CC2
inactive: all assays above

C=CCN1c2ccccc2[C@]23C[C@@H](C(=O)OC)N(C(=O)CC(C)C)C2=NC(C(=O)OC)=C(C(=O)OC)[C@H]13
inactive: all assays above

CCOC(=O)CN1C(=O)N[C@@H](c2cccc(F)c2)C(C(=O)OC)=C1C
inactive: all assays above

CC(C)OCCCN1C=C2C(=O)C(C)(OC(=O)CCc3ccccc3)C(=O)C=C2C=C1c1ccc(C#N)cc1 (stereo not given)
inactive: all assays above

C[C@H]1Cc2c(-c3ccccc3)nc3c(c2CO1)CN(S(=O)(=O)c1ccc(C#N)cc1)CC3
inactive: all assays above

CCN1C(=O)N[C@@H](c2cccc(F)c2)C(C(=O)OC)=C1C
inactive: all assays above

COC(=O)C1=C(C(=O)OC)[C@@H]2N(C)c3ccc(OC)cc3[C@@]23C[C@@H](C(=O)OC)N(C(=O)COCc2ccccc2)C3=N1
inactive: all assays above
